HCV inhibitor = HCV inhibition; Huh7.5.1 HCVcc-Cre infection, luciferase reporter, 44 h; Potency, µM (top dose mostly 41.8 µM), for inactives: at the highest dose activity change, negative = inhibition, hits mostly inhibitors; 3.4% of 340,000 active; AID 651820
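Seed cells (1,000/well) for 4 h; treat with compound and infect with HCVcc-Cre, moi about 0.5. Incubate 44 h, then detect luciferase activity.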
AmpC no deterg = blocks E. coli AmpC beta-lactamase in detergent-free assay; P00811; AmpC nitrocefin hydrolysis, absorbance 480 nm, 0.0001% Triton; Potency, µM (highest dose often 57.1 µM), for the others: at the highest dose activity change, negative = inhibition, most hits filed as inhibitors; 0.52% of 330,000 active;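 note: plate controls were no compound for no effect and no enzyme for full effect; nearly all actives have a fitted effect of over 20% in size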
Target sequence (P00811 whole entry, looked up): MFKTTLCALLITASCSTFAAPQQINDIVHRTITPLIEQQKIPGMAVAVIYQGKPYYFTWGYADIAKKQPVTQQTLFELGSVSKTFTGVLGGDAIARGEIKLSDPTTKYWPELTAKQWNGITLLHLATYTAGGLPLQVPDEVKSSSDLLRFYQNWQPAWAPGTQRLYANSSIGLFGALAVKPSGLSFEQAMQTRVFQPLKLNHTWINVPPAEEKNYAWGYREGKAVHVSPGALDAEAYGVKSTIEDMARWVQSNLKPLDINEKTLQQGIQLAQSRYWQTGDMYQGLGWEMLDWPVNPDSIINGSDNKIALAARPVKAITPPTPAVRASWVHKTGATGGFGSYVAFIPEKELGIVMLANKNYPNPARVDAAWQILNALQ
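20 mM phosphate pH 7.0 + 0.01% (detergent screen) or 0.0001% Triton X-100; 5.3 nM AmpC reagent; cpd preinc 15 min RT; nitrocefin (800 uM stock) to start; A480 q20 s × 4 min; Activity was normalised to no-enzyme and no-compound control wells.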
AmpC inh detg = inhibitors of E. coli AmpC beta-lactamase with detergent | P00811 | AmpC hydrolysis of nitrocefin, absorbance 480 nm, 0.01% Triton | Potency, µM (top dose mostly 114 µM), without a hit: at the highest dose activity change, negative = inhibition, most hits filed as inhibitors | 0.041% of 370,000 active | AID 485294;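 note: 0% = no-compound wells and -100% = no-enzyme wells; nearly all actives have a fitted effect of over 25% in size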
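AmpC (5.3 nM in the dispensed reagent) in 20 mM phosphate pH 7.0 with 0.01% (detergent screen) or 0.0001% Triton X-100 was preincubated with compounds for 15 min at room temperature. Nitrocefin was then added from an 800 uM solution, and hydrolysis was followed at 480 nm.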
AMA1 RON2 block = AMA1-RON2 (P. falciparum) interaction inhibition | AlphaScreen AMA1-biotinylated RON2 peptide binding | Potency, µM (highest dose often 58.2 µM), for the others: top-dose activity change, negative = inhibition, usual class: inhibitors | AID 720542 | 0.2% of 360,000 active;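 note: 0% = vehicle wells and -100% = peptide control; nearly all actives have a fitted effect of over 45% in size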
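AMA1 (3D7) with his tag at 25 nM final met compounds first, then biotinylated RON2 peptide at 25 nM; detection used donor plus acceptor beads, 10 µg/mL apiece, read by AlphaScreen after 30 min at room temperature.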
Pf growth 96h = P. falciparum growth inhibition at 96 hours | P. falciparum luciferase reporter growth, 96 h | Potency, µM (series often up to 28.7 µM), inactives show at the highest dose activity change, negative = inhibition, hits mostly inhibitors | 6.9% of 320,000 active | AID 504834
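Two-generation exposure (96 h) targets delayed-death phenotype. Reporter parasites carrying integrated firefly luciferase, in red cells at 2% hematocrit and 0.05% parasitemia final, kept at 37 C, 5% CO2; luminescence loss indicates inhibition.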
Pf growth 48h = inhibits P. falciparum growth in the first generation, 48 h; P. falciparum luciferase growth in erythrocytes, 48 h; Potency, µM (highest dose often 28.7 µM), inactives show at the top dose activity change, negative = inhibition, most hits filed as inhibitors; 5.9% of 310,000 active; AID 504832
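Firefly luciferase activity from engineered P. falciparum reports growth; inhibitors lower the luminescent signal. Cultures contained 2% hematocrit erythrocytes at 0.1% final parasitemia.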
The depositor's hits bear a star; ? = inconclusive; . = no result shown. Shown are actives, neighbours in structure and some others; about 11% of the full set was active somewhere. Calls come from the whole dose curve; as a rule, active = well fitted curve in the direction sought with a large enough effect; inconclusive = small, poorly fitted or top-dose-only effect, or another doubt; inactive = no such curve, though single readings can be large; an effect the other way counts as inactive or inconclusive. Unless noted, % is set by controls: 0 for no effect and ±100 for the full control effect; potency is the fitted concentration of half-maximal effect.

SMILES	HCV inhibitor	AmpC no deterg	AmpC inh detg	AMA1 RON2 block	Pf growth 96h	Pf growth 48h
COc1ccc(C(=O)CN(Cc2ccccc2)C2=NCCS2)cc1	-23%	-6%	1%	8%	-17%	-1%
O=C(NC1CCCCCC1)c1cc(S(=O)(=O)N2CCOCC2)ccc1N1CCCCC1	-22%	117%	-8%	12%	6.6µM*	?
CSc1c(C#N)sc(=S)n1-c1ccc(C)cc1	19%	-20%	4%	-25%	10µM*	?
CCOc1cc(CNCCO)cc(Br)c1OCc1ccc(Cl)cc1Cl	?	83%	8%	-10%	-21%	8.3µM*
CCCCn1c(NC(=O)c2ccccc2)nc2ccccc21	13µM*	-22%	?	63%	4.7µM*	?
COc1cc(NC(=O)CCCN2C(=O)CCn3nc(-c4cn(C)c5ccccc45)cc32)cc(OC)c1	.	.	-4%	.	.	.
COc1cccc(C(C(=O)NC2CCCC2)N(C(=O)c2ccco2)c2ccc(C(C)=O)cc2)c1OC (centres undefined)	27%	68%	4%	0%	-6%	?
COc1ccccc1C(=O)Nc1ccc2nc(N3CCC(C)CC3)cc(C)c2c1	.	.	12%	.	.	.
CCOC(=O)c1cccc(NC(=O)CCc2c(C)nn(-c3ccc(N4CCCCC4)nn3)c2C)c1	.	.	-7%	.	.	.
CN(c1ccccc1)S(=O)(=O)c1cccc(NC(=O)CC(C)(C)C)c1	?	-15%	?	-6%	12µM*	-17%
CCOc1ccc2cc(S(=O)(=O)N3CCOCC3)ccc2c1	-5%	0.4µM*	-2%	-5%	242%	8%
Cc1oc2ccc(O)c(CN3CCN(Cc4ccccc4)CC3)c2c1C(=O)Nc1ccccc1	.	.	24%	.	.	.
Cc1ccc(C)c(COC(=O)c2cc(S(=O)(=O)N3CCCCC3)ccc2N2CCOCC2)c1	0%	45%	-3%	-2%	?	15µM*
CC(=O)c1cc(-c2ccc(F)cc2)n(CCC(=O)Nc2cccnc2)c1C	-1%	25%	0%	9%	17%	9.3µM*
COc1ccc2[nH]c(C)c(CCN(Cc3cccs3)C(=S)Nc3ccccc3)c2c1	?	-21%	?	2%	0.41µM*	0.83µM*
Cc1cc(C)cc(-n2c(SCC(=O)N3CCC(C)CC3)nc3c([nH]c4ccccc43)c2=O)c1	.	.	2%	.	.	.
COc1cccc(N2CCN(C(=O)CCS(=O)(=O)c3ccc4c(c3)oc(=O)n4C)CC2)c1	0%	40%	-3%	-4%	5.2µM*	?
CN(C)S(=O)(=O)Oc1ccsc1C(=O)Nc1cccc(Cl)c1	?	-18%	-3%	25%	?	1.7µM*
COc1cccc2[nH]c3c(N4CCCC(C)C4)ncnc3c12 (centres undefined)	?	-13%	?	-6%	?	?
COc1ccc(CCNC(=O)c2ccc3c(c2)CCN3S(=O)(=O)c2ccccc2)cc1	.	.	12%	.	.	.
COc1cc(OC)cc(C(=O)Nc2nc(CC(=O)NCc3ccc(F)cc3)cs2)c1	?	-30%	-8%	4%	12µM*	?
Cc1nn(-c2ccc(F)cc2)c(C)c1/C=C/C(=O)N1CCNC(=O)C1	5%	-10%	3%	0%	?	0%
COc1ccccc1-c1nnc(C2CCN(C(=O)c3cccc(Cl)c3)CC2)o1	.	.	9%	.	.	.
CC(=O)c1ccc(Nc2nc3c(S(=O)(=O)c4ccccc4)nnn3c3ccc(Cl)cc23)cc1	.	.	0%	.	.	.
CCCCCn1c(=O)c(C(=O)NCc2ccncc2)c(O)c2ccccc21	?	47%	-4%	71%	69%	1.7µM*
SMILES	HCV inhibitor	AmpC no deterg	AmpC inh detg	AMA1 RON2 block	Pf growth 96h	Pf growth 48h
c1cncc(Nc2nc(-c3cccs3)cs2)c1	3.2µM*	-38%	2%	19%	2.9µM*	2%
C#CCOCCOCCOCCNc1nc(N2CCN(C(=O)CCCCCCCCCCNC(=O)Cn3cc(C[C@@H](C)O)nn3)CC2)nc(N2CCN(C(=O)CCCCCCCCCCNC(=O)[C@H](CCCCN)n3cc(CCCC(=O)O)nn3)CC2)n1	?	234%	-13%	-16%	?	5.2µM*
CCOC(=O)C1(CCOc2ccccc2)CCN(C(=O)c2ccc(-n3cccn3)cc2)CC1	?	104%	0%	-8%	10µM*	?
COc1ccc2nc3sc(C(=O)NCCN4CCc5ccccc5C4)cc3cc2c1	-29%	-13%	?	1%	?	9.3µM*
CCn1c(=O)cc(OCC(=O)Nc2ccc(C)cn2)c2ccccc21	-15%	-3%	?	-10%	.	0%
CCN(CC)CCNC(=O)C1CCN(S(=O)(=O)N2CCCCC2)CC1	-1%	0.28µM*	2%	0%	3%	-1%
CCC(C)C1NC(=S)N(C2CCCCC2)C1=O (centres undefined)	4%	-27%	0%	0%	?	?
COc1ccccc1-c1nn(CCC(=O)Nc2cccc(C(C)=O)c2)c2nc(C)cc(C)c12	.	.	14%	.	.	.
CC(C)(C)NC(=O)NC(=O)CN1CCN(S(=O)(=O)c2ccc3c(c2)CCCC3)CC1	-27%	110%	1%	1%	7.4µM*	9.3µM*
COC(=O)Cc1[nH]nc2c1C1(C(=O)N(Cc3ccccc3)c3ccccc31)C(C#N)=C(N)O2 (centres undefined)	6%	-17%	?	1%	47%	-8%
O=C(/C=C/Sc1ccc(C(F)(F)F)cn1)c1ccccc1	10µM*	-27%	4%	-5%	-13%	?
CCOC(=O)c1ccccc1NC(=O)C(=O)Nc1ccc2nc3n(c(=O)c2c1)CCCCC3	.	.	20%	.	.	.
CCn1c(CNC(=O)COc2ccc(C(C)C)cc2)nnc1SCC(=O)Nc1ccc(F)cc1	?	123%	0%	3%	8.3µM*	.
Cc1ccc(C)c(NC(=O)Nc2cc3c(cc2N2CCCCC2)n(C)c(=O)n3C)c1	.	.	9%	.	.	.
C=C1N[C@]2(C(=O)COC(C)=O)[C@@H](C[C@H]3[C@@H]4CCC5=CC(=O)C=C[C@]5(C)[C@H]4[C@@H](O)C[C@@]32C)O1	.	.	.	.	9.5µM*	?
Brc1cnc(N2CCCCC2)nc1N1CCOCC1	13%	-11%	-1%	-6%	26%	.
Fc1ccc(C(c2nnnn2C2CCCC2)N2CCc3ccccc32)cc1 (centres undefined)	-11%	-43%	-7%	-27%	?	?
CC(=O)c1cccc(S(=O)(=O)NCCc2csc3nc(-c4ccc(F)cc4)nn23)c1	.	.	2%	.	.	.
